From PubChem BioAssay (Tox21)
Several values for one entry are separate records, joined by “and”; a condition that tells them apart may be missing. Equal values may be shown once. Inconclusive results are not listed. More than one record can exist for a structure, and the calls need not agree. Activity calls are given as the source filed them. Unless noted, the call rests on the fitted dose curve; in most records, active means well fitted curve in the direction sought with a large enough effect in the repeat runs; inconclusive means weak or mixed curves; inactive means no such curve, though single readings can be large; an effect the other way counts as inactive or inconclusive.

Experiments:
[1] = qHTS assay to identify small molecule antagonists of the androgen receptor (AR) signaling pathway using the MDA cell line in the presence of 0.5 nM R1881 - cell viability counter screen (AID 1259242); further: nearly all actives have a fitted effect of over 45% in size
Procedure, shortened: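 Live-cell protease fluorescence, CellTiter-Fluor, 30 min at 37C. Cells: MDA-kb2, 3,000/well, preincubated 5 hr. Compounds plus 0.5 nM R1881 final, 16 hr, 37C, 0% CO2.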

[2] = target: Estrogen receptor (Homo sapiens) (UniProt P03372); assay: qHTS assay to identify small molecule antagonists of the estrogen receptor alpha (ER-alpha) signaling pathway using the BG1 cell line in the presence of 0.1 nM 17-beta-estradiol (AID 1259244); further: nearly all actives have a fitted effect of over 50% in size; further: potency means the concentration at half of the fitted maximal effect
Procedure, shortened: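 Luminescence after ONE-Glo (30 min, room temperature) measured ERE-luciferase activity in VM7Luc4E2 cells treated 22 h with compound and 0.1 nM final 17beta-estradiol as stimulator.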

[3] = qHTS assay to identify small molecule HDAC inhibitors (AID 1259364); further: potency means the concentration at half of the fitted maximal effect;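 further: wild-type HCT-116 cells with endogenous class I/II HDAC activity; nearly all actives have a fitted effect of over 45% in size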
Procedure, shortened: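 HCT-116 (wild type), 1,500 cells/well, overnight; compound 2 hr 37C 5% CO2; HDAC-Glo I/II reagent 30 min RT; luminescence readout.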

[4] = qHTS assay to identify small molecule HDAC inhibitors - cell viability counter screen (AID 1259365); further: series mostly up to about 92 µM; nearly all actives have a fitted effect of over 50% in size
Procedure, shortened: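 CellTiter-Glo luminescence (30 min, room temperature) reported viability after a 2 h compound exposure at 37 C. Cells: wild-type HCT-116, 1,500 per well, seeded the night before.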

[5] = qHTS assay to identify small molecule agonists of the sonic hedgehog signaling (Shh) pathway - cell viability counter screen (AID 1259366); further: nearly all actives have a fitted effect of over 50% in size; further: potency means the concentration at half of the fitted maximal effect
Procedure, shortened: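 Cytotoxicity counter screen: CellTiter-Fluor reagent added after 23 h compound exposure, then 1 h at 37C and fluorescence read. Cells were 3T3 Gli1-Luc, seeded 2,000 per well and dosed 4 h post-plating.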

[6] = qHTS assay to identify small molecule antagonists of the sonic hedgehog signaling (Shh) pathway - cell viability counter screen (AID 1259367); further: nearly all actives have a fitted effect of over 55% in size; further: potency means the concentration at half of the fitted maximal effect
Procedure, shortened: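 Cytotoxicity was assessed in parallel with Shh reporter activity by measuring live-cell protease fluorescence (CellTiter-Fluor) in NIH/3T3 cells stably carrying Gli1-Luc, treated with compound under conditioned medium stimulation for 23 hr plus 1 hr reagent incubation.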

[7] = qHTS assay to identify small molecule agonists of the sonic hedgehog signaling (Shh) pathway (AID 1259368; calls by dose curve;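 further: NIH/3T3-derived 3T3Gli1-Luc cells carrying a stable Gli1-driven firefly luciferase reporter; series mostly up to about 92 µM; nearly all actives have a fitted effect of over 15% in size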)
Procedure, shortened: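 Read-out: firefly luciferase luminescence from a Gli1 response element reporter stably integrated in NIH/3T3-derived 3T3Gli1-Luc cells, measured 30 min at room temperature after reagent addition. Compound exposure lasted 24 hr at 37 C, 5% CO2.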

[8] = qHTS assay to identify small molecule antagonists of the sonic hedgehog signaling (Shh) pathway (AID 1259369; calls by dose curve; further: nearly all actives have a fitted effect of over 45% in size; further: potency means the concentration at half of the fitted maximal effect)
Procedure, shortened: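 Luminescence readout: firefly Luc under Gli1 response element in 3T3Gli1-Luc cells (NIH/3T3 clone). Antagonist mode, stimulation by conditioned medium; compound exposure 24hr at 37 C, 5% CO2.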

[9] = target: Estrogen receptor beta (Homo sapiens) (UniProt Q92731); assay: qHTS assay to identify small molecule antagonists of the estrogen receptor beta (ER-beta) signaling pathway (AID 1259378; active means well fitted inhibition curve with a large enough effect in the signal ratio in the repeat runs, not every such curve was filed as active; the % refers to the signal ratio; further: potency means the concentration at half of the fitted maximal effect)
Procedure, shortened: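 ER-beta-UAS-bla HEK293T (GripTite) cells in 2% charcoal-stripped FBS medium were preincubated 6 hr at 37C, dosed with compound, then stimulated with 1 nM E2 (final) for 16 hr; beta-lactamase reporter read by B/G FRET fluorescence after 2 hr substrate loading.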

[10] = qHTS assay to identify small molecule agonists of the androgen receptor (AR) signaling pathway in the presence of an antagonist - cell viability counter screen (AID 1259379);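 further: MDA-kb2 human breast cancer cells carrying an MMTV luciferase reporter; series mostly up to about 92 µM; nearly all actives have a fitted effect of over 25% in size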
Procedure, shortened: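 Viability counter screen: CellTiter-Fluor fluorescence, measured in the same wells as the luciferase read-out. MDA-kb2 cells, 3,000/well, with nilutamide at 3.0uM final and compounds at 15 concentrations, 16 hr at 37C, 0% CO2.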

[11] = qHTS assay to identify small molecule agonists of the estrogen receptor beta (ER-beta) signaling pathway - cell viability counter screen (AID 1259380); further: nearly all actives have a fitted effect of over 30% in size
Procedure, shortened: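 Luminescence read-out (CellTiter-Glo, 30 min, room temp) taken in the same wells as the beta-lactamase reporter assay; ER-beta-UAS-bla HEK293T cells exposed to DMSO-dissolved compounds for 16 hr at 37C in 2% charcoal-stripped FBS medium.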

[12] = target: Estrogen receptor (Homo sapiens) (UniProt P03372); assay: qHTS assay to identify small molecule agonists of the estrogen receptor alpha (ER-alpha) signaling pathway in the presence of an antagonist (AID 1259383; calls by dose curve; further: top concentration of the series differs between compounds; nearly all actives have a fitted effect of over 15% in size)
Procedure, shortened: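 Luciferase luminescence (ONE-Glo, 30min at room temperature) measured in VM7Luc4E2 cells after 22hr compound exposure at 15 concentrations, with 10.0nM ICI-182,780 final present; cells express endogenous ER-alpha and carry four EREs upstream of luciferase.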

[13] = qHTS assay to identify small molecule agonists or antagonists of the thyroid stimulating hormone receptor (TSHR) signaling pathway - wild type cell line counter screen (AID 1259384; calls by dose curve)
Procedure, shortened: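 Wild-type HEK293 cells were plated 18 h at 37 C/5% CO2, pin-dosed with compound plus Ro20-1724 medium, held 30 min at room temperature, then given cAMP-d2 and anti-cAMP-cryptate; fluorescence was read after 1 h. Fifteen concentrations, triplicate.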

[14] = target: Thyrotropin receptor (Homo sapiens) (UniProt P16473); assay: qHTS assay to identify small molecule antagonists of the thyroid stimulating hormone receptor (TSHR) signaling pathway (AID 1259385; calls by dose curve; further: nearly all actives have a fitted effect of over 20% in size)
Procedure, shortened: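 TSHR-HEK293 cells were plated and held 18 h at 37C/5% CO2, then given compound plus Ro20-1724 and stimulated with TSH at 1.5 ng/mL final. After 30 min at room temperature, cAMP was detected with cAMP-d2/anti-cAMP-cryptate (1 h) by fluorescence.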

[15] = qHTS assay to identify small molecule phospholipidosis (PLD) inducers (AID 1259344; active means well fitted curve in the direction sought with a large enough effect; an effect the other way counts as inactive or inconclusive)
Procedure, shortened: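 Cells (HepG2, 900 per well) attach for 4 h, receive LipidTOX Red and compound together, incubate 24 h at 37 C, are fixed 30 min with paraformaldehyde/Hoechst, then imaged at one site per well.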

[16] = target: Androgen receptor (Homo sapiens) (UniProt P10275); assay: qHTS assay to identify small molecule antagonists of the androgen receptor (AR) signaling pathway using the MDA cell line in the presence of 0.5 nM R1881 (AID 1259243); further: nearly all actives have a fitted effect of over 50% in size
Procedure, shortened: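 MDA-kb2, MMTV-luc (AR/GR elements); 3,000 cells/well; cpd + 0.5 nM R1881 final; 16 hr 37C, 0% CO2; ONE-Glo 30 min RT; luminescence.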

[17] = target: Androgen receptor (Homo sapiens) (UniProt P10275); assay: qHTS assay to identify small molecule agonists of the androgen receptor (AR) signaling pathway in the presence of an antagonist (AID 1259381; calls by dose curve; further: nearly all actives have a fitted effect of over 15% in size)
Procedure, shortened: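 Luciferase read-out (ONE-Glo, 30min room temperature) in MDA-kb2 MMTV-reporter cells; agonist mode run in presence of AR antagonist nilutamide, 3.0uM final. Compounds tested as 15-point series, 16hr exposure at 37C, 0% CO2.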

[18] = qHTS assay to identify small molecule antagonists of the estrogen receptor beta (ER-beta) signaling pathway - cell viability counter screen (AID 1259382); further: series mostly up to about 92 µM; nearly all actives have a fitted effect of over 55% in size
Procedure, shortened: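 Luminescent ATP read-out (CellTiter-Glo, 30 min, RT) taken in the same wells as the bla reporter assay. HEK293T ER-beta-UAS-bla cells in 2% charcoal-stripped FBS were exposed to compounds with 1nM E2 for 16 hr at 37C.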

[19] = qHTS assay to identify small molecule agonists of the estrogen receptor alpha (ER-alpha) signaling pathway in the presence of an antagonist - cell viability counter screen (AID 1259386);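 further: series mostly up to about 92 µM; cells exposed to compounds for 22 h at 37 °C before the viability read; nearly all actives have a fitted effect of over 30% in size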
Procedure, shortened: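 Read-out: CellTiter-Fluor fluorescence after 1hr reagent incubation, measured in the same wells as the luciferase readout. VM7Luc4E2 cells were exposed to 15 compound concentrations with 10.0nM ICI-182,780 for 22hr at 37C.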

[20] = target: Estrogen receptor beta (Homo sapiens) (UniProt Q92731); assay: qHTS assay to identify small molecule agonists of the estrogen receptor beta (ER-beta) signaling pathway (AID 1259377; active means well fitted activation curve with a large enough effect in the signal ratio in the repeat runs, not every such curve was filed as active; the % refers to the signal ratio)
Procedure, shortened: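 Ratiometric beta-lactamase FRET read-out came after 2 h substrate loading at room temperature. It followed 16 h compound treatment at 37C of GripTite HEK293T cells carrying a UAS-bla reporter, plated in 2% charcoal-stripped FBS medium.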

Measured: Potency

Chain of Thyrotropin receptor (Homo sapiens) (P16473 whole entry, looked up): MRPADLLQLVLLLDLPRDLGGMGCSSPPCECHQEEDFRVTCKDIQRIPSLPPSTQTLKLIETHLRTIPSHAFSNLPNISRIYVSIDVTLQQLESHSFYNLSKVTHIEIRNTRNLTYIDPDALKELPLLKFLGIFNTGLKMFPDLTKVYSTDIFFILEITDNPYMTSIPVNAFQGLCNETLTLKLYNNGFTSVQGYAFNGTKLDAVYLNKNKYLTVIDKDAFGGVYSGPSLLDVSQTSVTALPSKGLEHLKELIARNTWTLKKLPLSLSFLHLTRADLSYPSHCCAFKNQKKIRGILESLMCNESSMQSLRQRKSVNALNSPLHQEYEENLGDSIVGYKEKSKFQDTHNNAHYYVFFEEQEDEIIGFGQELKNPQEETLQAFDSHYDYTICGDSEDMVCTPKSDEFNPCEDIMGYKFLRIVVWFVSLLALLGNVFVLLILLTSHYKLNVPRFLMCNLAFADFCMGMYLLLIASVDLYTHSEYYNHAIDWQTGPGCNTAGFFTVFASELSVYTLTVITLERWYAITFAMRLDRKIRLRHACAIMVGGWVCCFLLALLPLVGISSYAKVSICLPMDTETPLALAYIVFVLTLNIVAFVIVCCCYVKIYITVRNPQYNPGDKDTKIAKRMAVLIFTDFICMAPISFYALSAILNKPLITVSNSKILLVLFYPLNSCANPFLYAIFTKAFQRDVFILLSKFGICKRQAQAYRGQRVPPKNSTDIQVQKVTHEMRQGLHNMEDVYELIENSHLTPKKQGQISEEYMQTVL
Chain of Estrogen receptor (Homo sapiens) (P03372 whole entry, looked up): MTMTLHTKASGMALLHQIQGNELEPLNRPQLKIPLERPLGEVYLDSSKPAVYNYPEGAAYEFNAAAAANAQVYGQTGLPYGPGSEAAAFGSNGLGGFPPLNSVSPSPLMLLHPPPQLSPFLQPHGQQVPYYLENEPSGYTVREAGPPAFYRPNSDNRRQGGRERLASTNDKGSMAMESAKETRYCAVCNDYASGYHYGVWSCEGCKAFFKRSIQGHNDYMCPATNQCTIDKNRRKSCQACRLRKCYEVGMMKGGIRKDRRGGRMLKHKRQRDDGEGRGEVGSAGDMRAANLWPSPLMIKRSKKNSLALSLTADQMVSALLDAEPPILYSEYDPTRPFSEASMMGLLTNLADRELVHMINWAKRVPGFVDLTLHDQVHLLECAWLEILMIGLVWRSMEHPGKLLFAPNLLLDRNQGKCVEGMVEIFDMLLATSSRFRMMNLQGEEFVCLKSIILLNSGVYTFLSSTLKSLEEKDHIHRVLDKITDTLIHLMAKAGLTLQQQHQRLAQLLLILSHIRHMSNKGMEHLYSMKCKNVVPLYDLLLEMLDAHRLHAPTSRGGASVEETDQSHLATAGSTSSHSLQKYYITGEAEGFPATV
Chain of Androgen receptor (Homo sapiens) (P10275 whole entry, looked up): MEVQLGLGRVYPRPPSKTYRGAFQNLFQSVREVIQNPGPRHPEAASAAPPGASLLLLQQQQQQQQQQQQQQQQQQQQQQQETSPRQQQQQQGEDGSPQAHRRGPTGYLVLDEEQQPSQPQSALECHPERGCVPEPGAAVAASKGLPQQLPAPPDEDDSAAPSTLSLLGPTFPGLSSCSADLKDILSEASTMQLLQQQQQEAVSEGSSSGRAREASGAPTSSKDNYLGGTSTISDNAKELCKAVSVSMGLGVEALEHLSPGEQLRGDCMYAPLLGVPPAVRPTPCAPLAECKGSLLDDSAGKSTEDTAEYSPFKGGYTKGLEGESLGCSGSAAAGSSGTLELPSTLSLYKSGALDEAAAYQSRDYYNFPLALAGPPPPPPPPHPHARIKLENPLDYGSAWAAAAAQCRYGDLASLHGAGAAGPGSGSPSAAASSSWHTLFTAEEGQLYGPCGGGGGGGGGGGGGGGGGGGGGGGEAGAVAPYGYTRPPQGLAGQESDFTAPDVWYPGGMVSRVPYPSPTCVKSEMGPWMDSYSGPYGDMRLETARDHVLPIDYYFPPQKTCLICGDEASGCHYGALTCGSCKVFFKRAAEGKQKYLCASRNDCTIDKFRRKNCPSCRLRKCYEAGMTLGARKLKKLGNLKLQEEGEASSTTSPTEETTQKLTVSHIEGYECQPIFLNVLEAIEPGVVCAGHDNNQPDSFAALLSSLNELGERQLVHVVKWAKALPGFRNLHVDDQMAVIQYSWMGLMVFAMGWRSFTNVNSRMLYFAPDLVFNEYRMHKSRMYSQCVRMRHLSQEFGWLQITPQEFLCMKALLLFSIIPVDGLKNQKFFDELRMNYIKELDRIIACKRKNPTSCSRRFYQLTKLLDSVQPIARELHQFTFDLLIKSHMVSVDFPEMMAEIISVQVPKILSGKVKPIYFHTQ
Chain of Estrogen receptor beta (Homo sapiens) (Q92731 whole entry, looked up): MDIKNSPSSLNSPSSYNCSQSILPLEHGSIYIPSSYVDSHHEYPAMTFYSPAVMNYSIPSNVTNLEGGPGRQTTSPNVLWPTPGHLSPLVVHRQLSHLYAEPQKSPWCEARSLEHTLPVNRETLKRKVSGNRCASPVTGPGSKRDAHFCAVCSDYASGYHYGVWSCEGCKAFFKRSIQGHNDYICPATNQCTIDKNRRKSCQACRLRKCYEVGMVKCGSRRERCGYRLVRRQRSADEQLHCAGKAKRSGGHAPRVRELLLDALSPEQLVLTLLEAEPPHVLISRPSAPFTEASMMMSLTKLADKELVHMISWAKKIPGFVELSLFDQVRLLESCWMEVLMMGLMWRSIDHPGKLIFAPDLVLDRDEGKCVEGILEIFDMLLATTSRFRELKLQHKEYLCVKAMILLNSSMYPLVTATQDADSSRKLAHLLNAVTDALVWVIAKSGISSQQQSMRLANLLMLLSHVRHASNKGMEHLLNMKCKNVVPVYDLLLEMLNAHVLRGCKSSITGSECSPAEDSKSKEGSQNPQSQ

CCCNC(=O)NS(=O)(=O)c1ccc(Cl)cc1
not listed: [15] | [16] | [17] | [18] | [19] | [20]
inactive: all other assays above

O=c1ccc2ccccc2o1
not listed: [8] | [16] | [17] | [18] | [19] | [20]
inactive: all other assays above

Cc1noc(NS(=O)(=O)c2ccc(N)cc2)c1C
not listed: [15] | [16] | [17] | [18] | [19] | [20]
inactive: all other assays above

C1N2CN3CN1CN(C2)C3
not listed: [2] | [12] | [15] | [19] | [20]
inactive: all other assays above

Nc1ccc(S(=O)(=O)Nc2nccs2)cc1
not listed: [9] | [16] | [17] | [19] | [20]
inactive: all other assays above

O=C(O)CCC(=O)O
not listed: [8] | [9] | [16] | [17] | [18] | [19] | [20]
inactive: all other assays above

Cn1c(=O)c2[nH]cnc2n(C)c1=O
not listed: [9] | [15] | [16] | [17] | [19] | [20]
inactive: all other assays above

NC(N)=O
16.3 µM (active) and inactive: [6]
23 µM (active) and inactive: [5]
not listed: [8] | [16] | [17] | [18] | [20]
inactive: all other assays above

Cc1cc(=O)n(-c2ccccc2)n1C
not listed: [13] | [14] | [15] | [20]
inactive: all other assays above

N=C(N)c1ccc(OCCCCCOc2ccc(C(=N)N)cc2)cc1
active: [2] 13.6 µM and 18.5 µM | [3] 8.59 µM and 9.26 µM | [8] 3.84 µM and 2.33 µM and 18.8 µM
not listed: [9] | [16] | [17] | [18] | [19] | [20]
inactive: all other assays above

NNC(=O)c1ccncc1
not listed: [15] | [16] | [17]
inactive: all other assays above

Cn1cc[nH]c1=S
43.2 µM (active) and inactive: [9]
not listed: [15] | [16] | [17] | [18] | [20]
inactive: all other assays above

O=c1cc[nH]c(=S)[nH]1
not listed: [8] | [16] | [17] | [18] | [19] | [20]
inactive: all other assays above

CC(=O)Nc1nnc(S(N)(=O)=O)s1
not listed: [8] | [16] | [17] | [18] | [19] | [20]
inactive: all other assays above

Nc1ccn([C@H]2CC[C@@H](CO)O2)c(=O)n1
not listed: [16] | [17] | [18]
inactive: all other assays above

OC(Cn1cncn1)(Cn1cncn1)c1ccc(F)cc1F
not listed: [8] | [16] | [17] | [18] | [19] | [20]
inactive: all other assays above
